Experiment [1] has as its target Calcium/calmodulin-dependent protein kinase type II subunit alpha (Homo sapiens) (UniProt Q9UQM7). The conditions noted are these: at 1 µM.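 Also: reported value is a mean percent inhibition of CAMK2A.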
The target of experiment [2] is Calcium/calmodulin-dependent protein kinase type II subunit delta (Homo sapiens) (UniProt Q13557). The following applies: at 0.1 µM.
The target is the same in experiment [3]. The conditions noted are these: at 1 µM.
In experiment [4] the target is T1, Calcium/calmodulin-dependent protein kinase type IV (Homo sapiens) (UniProt Q16566).
T1 sequence (whole entry): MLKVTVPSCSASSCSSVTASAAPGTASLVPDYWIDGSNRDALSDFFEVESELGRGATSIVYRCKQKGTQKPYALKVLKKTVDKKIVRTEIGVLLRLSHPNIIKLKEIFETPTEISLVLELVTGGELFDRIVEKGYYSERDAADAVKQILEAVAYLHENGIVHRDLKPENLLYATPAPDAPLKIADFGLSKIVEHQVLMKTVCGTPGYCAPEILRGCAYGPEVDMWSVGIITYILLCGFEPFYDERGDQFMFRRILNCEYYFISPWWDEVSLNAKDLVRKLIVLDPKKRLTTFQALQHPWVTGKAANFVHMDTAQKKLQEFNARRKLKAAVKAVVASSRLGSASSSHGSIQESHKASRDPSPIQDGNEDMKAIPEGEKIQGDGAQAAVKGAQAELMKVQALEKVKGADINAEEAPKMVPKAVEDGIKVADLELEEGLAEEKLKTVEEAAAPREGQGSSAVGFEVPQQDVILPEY
The conditions noted are these: at 0.1 µM.

Experiment [5] addresses T1, Calcium/calmodulin-dependent protein kinase type IV (Homo sapiens). The conditions noted are these: at 1 µM.
The target of experiment [6] is T2, Serine/threonine-protein kinase Chk1 (Homo sapiens) (UniProt O14757).
T2 sequence (whole entry): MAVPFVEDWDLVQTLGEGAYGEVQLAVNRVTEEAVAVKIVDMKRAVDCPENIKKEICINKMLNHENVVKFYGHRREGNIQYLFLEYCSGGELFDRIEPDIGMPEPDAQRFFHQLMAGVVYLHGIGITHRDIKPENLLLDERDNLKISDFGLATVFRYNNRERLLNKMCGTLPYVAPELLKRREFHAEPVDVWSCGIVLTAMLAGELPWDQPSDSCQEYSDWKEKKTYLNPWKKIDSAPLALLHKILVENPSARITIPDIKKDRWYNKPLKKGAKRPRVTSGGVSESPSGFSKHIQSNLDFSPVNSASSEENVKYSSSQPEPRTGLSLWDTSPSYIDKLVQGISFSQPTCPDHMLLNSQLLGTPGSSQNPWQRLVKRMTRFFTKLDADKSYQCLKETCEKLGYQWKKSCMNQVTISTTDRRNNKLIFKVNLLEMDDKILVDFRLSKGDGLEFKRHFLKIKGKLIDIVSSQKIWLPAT
The conditions noted are these: at 0.1 µM.

Experiment [7] deals with T2, Serine/threonine-protein kinase Chk1 (Homo sapiens). The following applies: at 1 µM.
Experiment [8] concerns the target Serine/threonine-protein kinase Chk2 (Homo sapiens) (UniProt O96017). The conditions noted are these: at 0.1 µM.
Experiment [9] shares this target. The conditions noted are these: at 1 µM.
The target of experiment [10] is Death-associated protein kinase 1 (Homo sapiens) (UniProt P53355). The following applies: at 0.1 µM.
For experiment [11] the target is unchanged. The following applies: at 1 µM.
Experiment [12] has as its target T3, Serine/threonine-protein kinase DCLK2 (Homo sapiens) (UniProt Q8N568).
T3 sequence (whole entry): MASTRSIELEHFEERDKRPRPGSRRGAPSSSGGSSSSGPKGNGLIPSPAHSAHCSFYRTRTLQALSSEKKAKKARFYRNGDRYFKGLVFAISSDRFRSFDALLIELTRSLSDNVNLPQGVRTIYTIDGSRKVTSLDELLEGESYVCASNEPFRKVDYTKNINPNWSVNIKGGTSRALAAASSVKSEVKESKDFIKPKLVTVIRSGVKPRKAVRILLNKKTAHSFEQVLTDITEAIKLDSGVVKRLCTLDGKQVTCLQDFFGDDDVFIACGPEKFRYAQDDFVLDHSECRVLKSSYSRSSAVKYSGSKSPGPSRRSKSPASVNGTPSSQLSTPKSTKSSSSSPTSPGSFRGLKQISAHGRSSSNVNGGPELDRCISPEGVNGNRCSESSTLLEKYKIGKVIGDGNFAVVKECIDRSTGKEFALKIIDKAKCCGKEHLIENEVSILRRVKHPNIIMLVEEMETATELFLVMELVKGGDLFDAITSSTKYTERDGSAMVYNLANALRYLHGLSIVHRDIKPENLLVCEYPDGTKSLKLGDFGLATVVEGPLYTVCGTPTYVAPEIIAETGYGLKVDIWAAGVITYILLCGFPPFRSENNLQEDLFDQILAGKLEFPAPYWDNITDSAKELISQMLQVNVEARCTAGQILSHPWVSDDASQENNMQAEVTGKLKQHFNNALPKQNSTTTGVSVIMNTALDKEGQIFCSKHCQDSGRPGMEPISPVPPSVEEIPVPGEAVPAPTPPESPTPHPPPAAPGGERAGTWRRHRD
The conditions noted are these: at 0.1 µM.

Experiment [13] addresses T3, Serine/threonine-protein kinase DCLK2 (Homo sapiens). The following applies: at 1 µM.
Experiment [14] has as its target MAP kinase-activated protein kinase 2 (Homo sapiens) (UniProt P49137). The conditions noted are these: at 0.1 µM.
Experiment [15] shares this target. The conditions noted are these: at 1 µM.
For experiment [16], the target named is MAP kinase-activated protein kinase 3 (Homo sapiens) (UniProt Q16644). The following applies: at 0.1 µM.
MAP kinase-activated protein kinase 3 (Homo sapiens), sequence (Q16644 whole entry, looked up): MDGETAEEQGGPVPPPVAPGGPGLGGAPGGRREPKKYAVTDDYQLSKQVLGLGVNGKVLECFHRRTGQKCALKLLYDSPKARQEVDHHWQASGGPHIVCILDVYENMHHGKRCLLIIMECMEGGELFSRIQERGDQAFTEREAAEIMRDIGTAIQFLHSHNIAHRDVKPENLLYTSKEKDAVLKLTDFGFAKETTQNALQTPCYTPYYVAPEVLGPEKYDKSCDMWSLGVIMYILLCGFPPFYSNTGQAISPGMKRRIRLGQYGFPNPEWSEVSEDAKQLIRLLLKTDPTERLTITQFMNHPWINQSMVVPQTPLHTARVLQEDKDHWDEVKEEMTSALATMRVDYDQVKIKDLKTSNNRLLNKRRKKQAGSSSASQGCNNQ
Experiment [17] shares this target. The conditions noted are these: at 1 µM.
Experiment [18] has as its target Serine/threonine-protein kinase MARK1 (Homo sapiens) (UniProt Q9P0L2). The following applies: at 0.1 µM.
Experiment [19] shares this target. The conditions noted are these: at 1 µM.
In experiment [20] the target is MAP/microtubule affinity-regulating kinase 3 (Homo sapiens) (UniProt P27448). The conditions noted are these: at 0.1 µM.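 Also: mean percent inhibition of MARK3 kinase activity, measured within the GSK PKIS screening panel.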
MAP/microtubule affinity-regulating kinase 3 (Homo sapiens), sequence (P27448 whole entry, looked up): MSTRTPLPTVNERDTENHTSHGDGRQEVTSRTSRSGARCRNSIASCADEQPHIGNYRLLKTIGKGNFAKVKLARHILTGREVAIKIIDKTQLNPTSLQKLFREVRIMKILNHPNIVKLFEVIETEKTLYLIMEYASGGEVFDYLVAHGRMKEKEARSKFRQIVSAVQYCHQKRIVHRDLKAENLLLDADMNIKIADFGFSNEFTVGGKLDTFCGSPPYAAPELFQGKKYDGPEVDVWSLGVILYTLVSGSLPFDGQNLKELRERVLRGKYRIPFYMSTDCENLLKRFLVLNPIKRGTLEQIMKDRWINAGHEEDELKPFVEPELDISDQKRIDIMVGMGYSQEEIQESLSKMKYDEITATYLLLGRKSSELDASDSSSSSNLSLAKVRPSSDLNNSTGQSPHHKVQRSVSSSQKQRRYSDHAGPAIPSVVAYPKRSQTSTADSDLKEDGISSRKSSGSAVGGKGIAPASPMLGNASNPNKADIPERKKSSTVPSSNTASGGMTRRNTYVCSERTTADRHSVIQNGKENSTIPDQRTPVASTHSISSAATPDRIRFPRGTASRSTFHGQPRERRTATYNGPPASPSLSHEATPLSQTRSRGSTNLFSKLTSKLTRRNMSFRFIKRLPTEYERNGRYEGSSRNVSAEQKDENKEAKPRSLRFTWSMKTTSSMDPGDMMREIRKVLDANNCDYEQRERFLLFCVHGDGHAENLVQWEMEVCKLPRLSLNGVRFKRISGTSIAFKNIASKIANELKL

For orientation: inhibition means the drop in the measured response relative to a control, in per cent.

Serine/threonine-protein kinase MARK1 (Homo sapiens), sequence (Q9P0L2 whole entry, looked up): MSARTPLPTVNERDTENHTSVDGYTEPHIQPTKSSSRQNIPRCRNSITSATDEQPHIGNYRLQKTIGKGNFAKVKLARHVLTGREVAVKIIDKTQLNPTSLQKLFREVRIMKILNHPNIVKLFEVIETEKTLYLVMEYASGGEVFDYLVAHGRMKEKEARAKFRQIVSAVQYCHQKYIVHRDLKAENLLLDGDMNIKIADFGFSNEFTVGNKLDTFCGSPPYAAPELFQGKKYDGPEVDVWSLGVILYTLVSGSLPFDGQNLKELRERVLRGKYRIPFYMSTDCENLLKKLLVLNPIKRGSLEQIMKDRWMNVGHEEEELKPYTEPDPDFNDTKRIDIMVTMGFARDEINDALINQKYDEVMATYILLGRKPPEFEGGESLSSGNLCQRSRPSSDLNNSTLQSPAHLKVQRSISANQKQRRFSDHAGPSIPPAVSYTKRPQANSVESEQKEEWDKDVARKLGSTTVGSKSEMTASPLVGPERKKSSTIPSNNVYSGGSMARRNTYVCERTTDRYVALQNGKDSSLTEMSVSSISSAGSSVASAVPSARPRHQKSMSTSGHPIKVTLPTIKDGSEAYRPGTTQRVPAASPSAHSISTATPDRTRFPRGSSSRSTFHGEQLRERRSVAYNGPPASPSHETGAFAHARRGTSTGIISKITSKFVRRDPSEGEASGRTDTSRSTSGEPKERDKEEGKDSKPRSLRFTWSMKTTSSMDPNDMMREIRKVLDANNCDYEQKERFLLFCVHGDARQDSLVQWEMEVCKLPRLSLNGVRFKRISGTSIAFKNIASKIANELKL
Calcium/calmodulin-dependent protein kinase type II subunit alpha (Homo sapiens), sequence (Q9UQM7 whole entry): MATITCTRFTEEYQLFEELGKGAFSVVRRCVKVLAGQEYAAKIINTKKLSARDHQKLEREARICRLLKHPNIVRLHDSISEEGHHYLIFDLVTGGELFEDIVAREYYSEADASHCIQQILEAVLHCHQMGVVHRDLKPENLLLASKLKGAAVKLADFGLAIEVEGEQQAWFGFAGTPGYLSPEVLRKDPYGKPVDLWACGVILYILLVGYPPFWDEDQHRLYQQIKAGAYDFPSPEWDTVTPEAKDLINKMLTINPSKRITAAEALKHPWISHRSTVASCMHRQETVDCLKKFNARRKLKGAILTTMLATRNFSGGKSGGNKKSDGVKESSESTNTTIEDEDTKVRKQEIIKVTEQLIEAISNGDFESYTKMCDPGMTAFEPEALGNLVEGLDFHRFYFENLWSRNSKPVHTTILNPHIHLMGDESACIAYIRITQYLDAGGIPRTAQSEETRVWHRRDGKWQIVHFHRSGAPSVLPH
Calcium/calmodulin-dependent protein kinase type II subunit delta (Homo sapiens), sequence (Q13557 whole entry): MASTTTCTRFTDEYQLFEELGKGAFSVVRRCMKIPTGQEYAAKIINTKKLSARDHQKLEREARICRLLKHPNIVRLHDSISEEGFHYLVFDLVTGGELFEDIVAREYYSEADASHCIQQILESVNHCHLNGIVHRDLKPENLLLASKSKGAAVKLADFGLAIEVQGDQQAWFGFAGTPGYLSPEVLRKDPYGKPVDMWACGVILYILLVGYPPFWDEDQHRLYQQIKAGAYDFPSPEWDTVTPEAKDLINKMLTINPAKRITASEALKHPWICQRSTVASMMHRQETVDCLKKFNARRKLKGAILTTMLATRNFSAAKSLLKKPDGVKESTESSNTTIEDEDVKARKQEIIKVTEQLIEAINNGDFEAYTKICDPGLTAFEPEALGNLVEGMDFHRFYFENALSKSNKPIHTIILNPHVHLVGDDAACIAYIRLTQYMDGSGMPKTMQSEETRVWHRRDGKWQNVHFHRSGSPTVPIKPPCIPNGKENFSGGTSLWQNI
Serine/threonine-protein kinase Chk2 (Homo sapiens), sequence (O96017 whole entry): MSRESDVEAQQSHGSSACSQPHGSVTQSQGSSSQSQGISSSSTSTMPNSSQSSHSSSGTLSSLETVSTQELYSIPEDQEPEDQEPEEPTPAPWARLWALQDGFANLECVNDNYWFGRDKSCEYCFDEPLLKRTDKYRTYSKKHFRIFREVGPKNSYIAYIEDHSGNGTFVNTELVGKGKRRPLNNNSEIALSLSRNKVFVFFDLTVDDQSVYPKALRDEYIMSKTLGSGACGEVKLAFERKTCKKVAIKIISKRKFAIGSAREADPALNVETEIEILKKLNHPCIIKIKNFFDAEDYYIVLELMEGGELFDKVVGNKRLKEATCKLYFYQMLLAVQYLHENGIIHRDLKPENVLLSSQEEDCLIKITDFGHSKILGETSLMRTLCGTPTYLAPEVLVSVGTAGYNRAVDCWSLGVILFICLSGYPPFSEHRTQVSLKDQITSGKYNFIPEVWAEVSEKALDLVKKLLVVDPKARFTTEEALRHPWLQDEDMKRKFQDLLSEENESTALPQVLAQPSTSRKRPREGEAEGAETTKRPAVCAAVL
MAP kinase-activated protein kinase 2 (Homo sapiens), sequence (P49137 whole entry, looked up): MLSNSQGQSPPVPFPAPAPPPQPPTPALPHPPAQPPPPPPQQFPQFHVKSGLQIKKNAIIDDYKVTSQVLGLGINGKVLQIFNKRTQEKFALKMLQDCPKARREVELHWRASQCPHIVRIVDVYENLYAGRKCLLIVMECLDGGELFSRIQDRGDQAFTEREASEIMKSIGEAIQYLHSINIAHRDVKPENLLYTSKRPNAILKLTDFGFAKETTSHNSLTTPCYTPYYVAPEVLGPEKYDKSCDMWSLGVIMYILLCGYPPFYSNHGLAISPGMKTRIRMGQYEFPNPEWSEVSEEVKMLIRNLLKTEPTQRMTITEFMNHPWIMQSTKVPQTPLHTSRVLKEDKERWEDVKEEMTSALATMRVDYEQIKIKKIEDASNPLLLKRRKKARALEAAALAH

As for `CS(=O)(=O)CCNCc1ccc(-c2ccc3ncnc(Nc4ccc(OCc5cccc(F)c5)c(C(F)(F)F)c4)c3c2)o1`, the inhibition was 3.37% in [1]; 3.17% in experiment [2]; 2.68% in [3]; 0.52% in [4]; -0.06% in [5]; 8.99% in experiment [6]. For the same molecule, the inhibition in experiment [7] was determined as 11.5%; in experiment [8] it was 6.84%; in experiment [9] it was 7.75%; in experiment [10], 11.7%; in experiment [11] it was 12.3%; in experiment [12], 3.73%. The inhibition is 0.98% in experiment [13]; 4.67% in experiment [14]; 4.5% in experiment [15]; 10% in [16]; 11.2% in experiment [17]; 3.68% in experiment [18]. For the same molecule, the values for the inhibition in [19] and in experiment [20] were 3.33% and 1.95%, respectively.

For the molecule `Cc1nn(C)c2cc(N(C)c3ccnc(Nc4cccc(S(N)(=O)=O)c4)n3)ccc12`, the inhibition was determined as 1.72% in [1]; 2.35% in experiment [2]; 3.73% in experiment [3]; 1.4% in [4]; 1.88% in experiment [5]; 4.46% in experiment [6]. Besides, the inhibition was found to be 56% in [7]; 6.25% in experiment [8]; 9.6% in [9]; 8.62% in experiment [10]; 8.09% in experiment [11]; 0.57% in experiment [12]. Moreover, the inhibition in [13] was determined as 0.12%; in experiment [14] it was 3.83%; in experiment [15], 3.29%; in [16] it was 8.73%; in experiment [17], 11%; in experiment [18] it was 3.07%. The results for the inhibition in experiment [19] and in experiment [20] were 4.05% and 0.92%, respectively.

Regarding `COc1cc2ncn(-c3cc(OCc4ccccc4C(F)(F)F)c(C(N)=O)s3)c2cc1OC`, the inhibition in [1] is -0.1%; in [2], 3.23%; in experiment [3], 7.03%; in experiment [4], -2.38%; in [5], -1.47%; in [6], 2.54%. Further, the inhibition in experiment [7] was 3.46%; in [8], 3.3%; in experiment [9] it was 5.56%; in experiment [10] it was 4.32%; in experiment [11], -4.22%; in experiment [12], -2.49%. Also, the inhibition in experiment [13] was -0.6%; in experiment [14], 2.27%; in experiment [15], 1.47%; in [16], 4.71%; in experiment [17], 4.41%; in experiment [18], 4.83%. Besides, the inhibition in [19] was 22.1%; in [20], 5.55%.

As for `COc1cc2ncn(-c3cc(O[C@H](C)c4ccccc4Cl)c(C(N)=O)s3)c2cc1OC`, the inhibition in experiment [1] was 7.42%; in [2], 5.14%; in experiment [3], 19.1%; in experiment [4], -2.07%; in [5], -0.73%; in experiment [6], 3.51%. For the same molecule, the inhibition was -0.5% in experiment [7]; -2.58% in [8]; -0.51% in experiment [9]; -5.15% in experiment [10]; -9.77% in [11]; 0.64% in experiment [12]. For the same molecule, the inhibition in [13] is 1.35%; in experiment [14], -0.8%; in experiment [15], -0.71%; in experiment [16] it was -2.77%; in experiment [17] it was -0.41%; in experiment [18], 5.95%. Further, the inhibition in experiment [19] was found to be 31.9%; in [20], 3.47%.

For `Nc1ncnc2occ(-c3ccc(NC(=O)Nc4cc(C(F)(F)F)cc(C(F)(F)F)c4)cc3)c12`, the inhibition is 2.09% in experiment [1]; 2.95% in experiment [2]; 1.63% in experiment [3]; 0.17% in [4]; 3.99% in [5]; 1.83% in experiment [6]. Also, the inhibition in experiment [7] came to 5.4%; in experiment [8], 1.45%; in experiment [9], 2.14%; in experiment [10], 1.57%; in experiment [11], 3.18%; in experiment [12] it was 0.95%. The inhibition turned out to be 1.34% in experiment [13]; 0.92% in experiment [14]; 0.1% in [15]; 2.58% in experiment [16]; 4.92% in experiment [17]; 0.83% in experiment [18]. Further, the inhibition in experiment [19] was -0.19%; in [20], 3.3%.

As to `COc1ccc(COc2ccc(Cc3cnc(N)nc3N)cc2OC)cc1`, the inhibition in [1] turned out to be 5.8%; in experiment [2], 2.39%; in experiment [3], 2.5%; in experiment [4] it was 1.77%; in [5], 3.54%; in [6] it was 5.47%. Besides, the inhibition in experiment [7] was 7.23%; in experiment [8], 5.87%; in experiment [9], 4.77%; in [10], 8.9%; in experiment [11], 9.42%; in [12], 0.28%. Besides, the inhibition came to 8.82% in experiment [13]; 2.95% in [14]; 3.22% in experiment [15]; 6.15% in experiment [16]; 7.43% in [17]; 2.6% in experiment [18]. Also, the inhibition in experiment [19] is 0.09%; in experiment [20] it was 4.54%.

These data come from ChEMBL document CHEMBL1961873, “Compounds: GSK PKIS; Assays: Nanosyn kinase panel” (2012).
